# Experimental data: PubChem BioAssay (EPA / NIEHS)
# Inconclusive results are not listed. Active and inactive are the calls of the source. How the source made its calls: active means hit-call score of the fitted dose curve at least 0.9, where 1 is the maximum; inconclusive means response in the unintended direction; inactive means score below 0.9.
# Target: human Matrix Metalloproteinase-9 (MMP9), MMP9 (gene 4318) (UniProt P14780)
# Test: NVS_ENZ_hMMP9: NovaScreen (NVS) Enzymatic Assay for human Matrix Metalloproteinase-9 (MMP9) (AID 2283190);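 further: cell-free recombinant MMP9 protease activity read by fluorescent substrate signal; active means inhibition seen as loss of fluorescence signal versus DMSO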
# How it was run: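 Inhibition was scored as loss of fluorescence signal against DMSO controls. The recombinant protease was exposed to chemicals for 1 hour before reading; initial testing used 25 uM in duplicate.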
# human Matrix Metalloproteinase-9 (MMP9), MMP9 (gene 4318), sequence (P14780 whole entry, looked up): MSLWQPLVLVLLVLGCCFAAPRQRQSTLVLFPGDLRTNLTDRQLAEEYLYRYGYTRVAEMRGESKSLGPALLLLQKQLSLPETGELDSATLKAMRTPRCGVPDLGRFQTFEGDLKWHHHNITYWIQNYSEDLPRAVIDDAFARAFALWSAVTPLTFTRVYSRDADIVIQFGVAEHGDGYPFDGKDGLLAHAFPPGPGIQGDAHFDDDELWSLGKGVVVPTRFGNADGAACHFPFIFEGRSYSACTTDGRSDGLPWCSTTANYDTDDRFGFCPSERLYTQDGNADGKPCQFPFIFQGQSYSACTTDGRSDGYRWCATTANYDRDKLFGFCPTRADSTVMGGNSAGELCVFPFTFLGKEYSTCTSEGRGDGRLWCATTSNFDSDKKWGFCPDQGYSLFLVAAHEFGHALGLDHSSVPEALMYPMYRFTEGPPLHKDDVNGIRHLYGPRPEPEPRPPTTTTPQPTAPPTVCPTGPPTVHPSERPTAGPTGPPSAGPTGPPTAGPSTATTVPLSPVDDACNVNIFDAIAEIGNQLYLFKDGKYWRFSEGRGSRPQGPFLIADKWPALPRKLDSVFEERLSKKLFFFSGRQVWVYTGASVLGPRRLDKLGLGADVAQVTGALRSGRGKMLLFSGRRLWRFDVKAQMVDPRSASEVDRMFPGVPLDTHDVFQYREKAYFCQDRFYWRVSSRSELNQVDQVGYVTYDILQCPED
Compound,AC50,outcome
CC(C)C(=O)OCCOc1ccccc1,7.19 µM (active),
CCOC(=O)C1=NOC(c2ccccc2)(c2ccccc2)C1,2.32 µM (active),
O=C(Oc1ccccc1)c1ccccc1C(=O)Oc1ccccc1,9.17 µM (active),
C=C(C)OC(C)=O,9.44 µM (active),
CCC(C)(O)CCCC(C)C (stereo not drawn),0.972 µM (active),
C=CCCCCCCCCC=O,5.07 µM (active),
CC(C)c1cccc(C(C)C)c1N,6.9 µM (active),
Cc1ccc(S(=O)(=O)N=C=O)cc1,7.22 µM (active),
CCCCCCCO,0.197 µM (active),
CCCSSCCC,6.62 µM (active),
CCc1occc(=O)c1O,6.98 µM (active),
CCCCOCCOCCOC(C)=O,1.23 µM (active),
CO[Si](CCCS)(OC)OC,12.4 µM (active),
CC(C)(CO)COC(=O)C(C)(C)CO,9.37 µM (active),
CC=C(C)C=CC=C(C)C,4.96 µM (active),
CC(C)CCCCCOC(=O)CS,5.63 µM (active),
CCCCC(C=O)CC (stereo not drawn),5.82 µM (active),
COc1ccc(C(=O)/C(Br)=C\C(=O)O)cc1,4.96 µM (active),
CCCCOC(=O)CCC(C)=O,6.97 µM (active),
CCCCCCCC(=O)OCC(COC(=O)CCCCCCC)OC(=O)CCCCCCC,4.96 µM (active),
OCCCc1ccccc1,,inactive
CCCCCCOC(=O)CCCCC(=O)OCCCCCC,7.16 µM (active),
Cc1c(O)cccc1O,25.5 µM (active),

# Target: human Phosphodiesterase 10 (PDE10), PDE10A (gene 10846) (UniProt Q9Y233)
# Sequence (Q9Y233 whole entry, looked up): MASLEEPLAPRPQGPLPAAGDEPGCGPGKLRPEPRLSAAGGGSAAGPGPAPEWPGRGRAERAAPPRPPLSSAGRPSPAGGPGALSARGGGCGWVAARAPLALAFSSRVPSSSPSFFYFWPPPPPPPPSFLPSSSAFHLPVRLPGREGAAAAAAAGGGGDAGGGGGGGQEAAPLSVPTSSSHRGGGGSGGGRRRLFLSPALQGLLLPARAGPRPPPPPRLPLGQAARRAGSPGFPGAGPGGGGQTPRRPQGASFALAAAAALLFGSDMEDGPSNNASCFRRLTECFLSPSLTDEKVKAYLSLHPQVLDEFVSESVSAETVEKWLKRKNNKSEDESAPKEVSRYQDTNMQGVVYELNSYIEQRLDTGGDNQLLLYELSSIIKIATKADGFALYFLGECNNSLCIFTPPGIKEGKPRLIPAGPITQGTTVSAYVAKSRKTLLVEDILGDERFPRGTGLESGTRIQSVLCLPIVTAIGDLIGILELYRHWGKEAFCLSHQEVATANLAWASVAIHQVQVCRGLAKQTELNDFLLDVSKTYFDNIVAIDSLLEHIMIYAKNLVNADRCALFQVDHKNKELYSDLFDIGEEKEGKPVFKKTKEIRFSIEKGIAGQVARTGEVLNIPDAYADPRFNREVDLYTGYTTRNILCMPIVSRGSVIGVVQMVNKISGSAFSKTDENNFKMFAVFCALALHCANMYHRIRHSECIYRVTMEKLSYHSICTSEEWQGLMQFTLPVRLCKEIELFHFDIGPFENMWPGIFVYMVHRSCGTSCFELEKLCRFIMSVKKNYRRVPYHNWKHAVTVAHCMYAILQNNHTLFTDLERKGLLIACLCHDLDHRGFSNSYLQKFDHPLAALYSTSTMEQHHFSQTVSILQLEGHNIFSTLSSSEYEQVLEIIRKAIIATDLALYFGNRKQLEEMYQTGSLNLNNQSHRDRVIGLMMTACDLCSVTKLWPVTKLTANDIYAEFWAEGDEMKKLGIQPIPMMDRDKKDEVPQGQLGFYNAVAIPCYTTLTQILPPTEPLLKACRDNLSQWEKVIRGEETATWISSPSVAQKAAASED
# Test: NVS_ENZ_hPDE10: NovaScreen (NVS) Enzymatic Assay for human Phosphodiesterase 10 (PDE10) (AID 2283195)
# How it was run: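 PDE10A, cell-free; 1 h incubation; fluorescence intensity + electrophoretic mobility shift separating substrate/product; DMSO = baseline; 25 uM duplicate primary, CRC up to 50 uM.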
row,Compound,outcome
1,CCCSSCCC,inactive
2,CCCCOCCOCCOC(C)=O,inactive
3,CC=C(C)C=CC=C(C)C,inactive

# Target: human Phosphoinositide 3-kinase alpha (PI3Ka), PIK3CA (gene 5290) (UniProt P42336)
# Sequence (P42336 whole entry, looked up): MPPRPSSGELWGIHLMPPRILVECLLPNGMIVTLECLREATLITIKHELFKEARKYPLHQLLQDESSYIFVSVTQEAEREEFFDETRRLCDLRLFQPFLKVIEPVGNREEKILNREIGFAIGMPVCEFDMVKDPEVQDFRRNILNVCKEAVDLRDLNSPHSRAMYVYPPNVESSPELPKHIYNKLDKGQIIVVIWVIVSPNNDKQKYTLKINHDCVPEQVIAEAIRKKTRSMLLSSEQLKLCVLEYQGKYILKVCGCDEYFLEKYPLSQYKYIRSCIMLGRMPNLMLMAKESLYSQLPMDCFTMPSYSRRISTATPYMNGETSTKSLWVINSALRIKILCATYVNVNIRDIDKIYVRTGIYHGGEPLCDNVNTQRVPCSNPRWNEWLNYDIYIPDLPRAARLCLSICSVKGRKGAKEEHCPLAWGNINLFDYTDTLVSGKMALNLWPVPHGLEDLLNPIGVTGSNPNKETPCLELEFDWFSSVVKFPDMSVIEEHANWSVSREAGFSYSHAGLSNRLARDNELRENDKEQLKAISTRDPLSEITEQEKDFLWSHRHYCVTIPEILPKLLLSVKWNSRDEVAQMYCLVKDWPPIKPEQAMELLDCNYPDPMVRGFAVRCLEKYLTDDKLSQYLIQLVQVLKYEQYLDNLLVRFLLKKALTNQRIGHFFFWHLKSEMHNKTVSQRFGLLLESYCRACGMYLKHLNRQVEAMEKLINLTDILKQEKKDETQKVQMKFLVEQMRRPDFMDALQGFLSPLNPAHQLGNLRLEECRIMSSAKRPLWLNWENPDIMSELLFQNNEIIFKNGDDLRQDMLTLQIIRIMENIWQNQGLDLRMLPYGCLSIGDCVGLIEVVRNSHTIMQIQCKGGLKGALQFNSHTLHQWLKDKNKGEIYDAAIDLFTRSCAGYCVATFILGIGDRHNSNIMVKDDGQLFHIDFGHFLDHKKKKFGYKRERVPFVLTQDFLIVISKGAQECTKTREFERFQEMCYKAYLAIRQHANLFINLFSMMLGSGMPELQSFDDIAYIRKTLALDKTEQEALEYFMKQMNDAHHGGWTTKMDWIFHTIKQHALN
# Test: NVS_ENZ_hPI3Ka: NovaScreen (NVS) Enzymatic Assay for human Phosphoinositide 3-kinase alpha (PI3Ka) (AID 2283196)
# How it was run: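 Chemicals were first screened at 25 uM in duplicate, then hits were run as concentration series up to 50 uM. Enzyme activity was measured by fluorescence after mobility-shift separation, with loss of signal relative to DMSO taken as activity.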
Compound,outcome,AC50
CCCCOCCOCCOC(C)=O,inactive,
CO[Si](CCCS)(OC)OC,,39 µM (active)
CC=C(C)C=CC=C(C)C,,0.976 µM (active)

# Target: sheep Cyclooxygenase-1 (Cox1), PTGS1 (gene 443551) (UniProt P05979)
# Sequence (P05979 whole entry, looked up): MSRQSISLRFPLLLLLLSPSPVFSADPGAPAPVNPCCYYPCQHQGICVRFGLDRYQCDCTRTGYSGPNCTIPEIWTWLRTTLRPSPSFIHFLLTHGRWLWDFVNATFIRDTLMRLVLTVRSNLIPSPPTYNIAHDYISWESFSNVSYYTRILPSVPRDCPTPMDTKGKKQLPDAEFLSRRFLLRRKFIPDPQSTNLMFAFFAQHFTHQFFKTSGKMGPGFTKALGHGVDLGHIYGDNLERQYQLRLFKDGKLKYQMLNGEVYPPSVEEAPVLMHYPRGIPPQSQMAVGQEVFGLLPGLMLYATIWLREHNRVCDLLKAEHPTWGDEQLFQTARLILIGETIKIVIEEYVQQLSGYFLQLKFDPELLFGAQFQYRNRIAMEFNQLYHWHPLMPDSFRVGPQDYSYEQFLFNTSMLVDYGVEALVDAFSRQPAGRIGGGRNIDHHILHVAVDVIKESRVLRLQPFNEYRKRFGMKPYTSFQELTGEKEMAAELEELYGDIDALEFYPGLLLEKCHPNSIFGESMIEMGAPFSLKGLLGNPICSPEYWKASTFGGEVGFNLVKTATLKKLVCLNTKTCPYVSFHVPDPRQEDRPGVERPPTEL
# Test: NVS_ENZ_oCOX1: NovaScreen (NVS) Enzymatic Assay for sheep Cyclooxygenase-1 (Cox1) (AID 2283239);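 further: actives reduce cyclooxygenase activity so potencies are for inhibitors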
# How it was run: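 Absorbance read-out of cyclooxygenase activity in a cell-free preparation from sheep seminal vesicles, taken 0.66 hour after dosing. Initial testing was in duplicate at 25 uM, and confirmatory testing was run in concentration series.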
Compound,outcome,AC50
C=CCCCCCCCCC=O,inactive,
CCc1occc(=O)c1O,,0.243 µM (active)
COc1ccc(C(=O)/C(Br)=C\C(=O)O)cc1,,25 µM (active)
Cc1c(O)cccc1O,,5.06 µM (active)
